PubChem BioAssay (Tox21)
Inconclusive results are not listed. Calls of active or inactive are those of the source. Unless noted, the call rests on the fitted dose curve; in most records, active means well fitted curve in the direction sought with a large enough effect in the repeat runs; inconclusive means weak or mixed curves; inactive means no such curve, though single readings can be large; an effect the other way counts as inactive or inconclusive.

Key:
[1] = qHTS assay to identify small molecule agonists of the peroxisome proliferator-activated receptor delta (PPARd) signaling pathway - cell viability counter screen (AID 743211); further: nearly all actives have a fitted effect of over 55% in size
How it was run: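 PPARd-bla HEK293H cells (3000/well) were pre-incubated 5 h at 37 C, then exposed to compound for 17 h at 37 C. After 2 h with LiveBLAzer substrate, CellTiter-Glo was added to the same wells; luminescence read after 30 min at room temperature.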

[2] = target: Peroxisome proliferator-activated receptor delta (Homo sapiens) (UniProt Q03181); experiment: qHTS assay to identify small molecule agonists of the peroxisome proliferator-activated receptor delta (PPARd) signaling pathway (AID 743212; calls by dose curve)
Peroxisome proliferator-activated receptor delta (Homo sapiens), sequence (Q03181 whole entry, looked up): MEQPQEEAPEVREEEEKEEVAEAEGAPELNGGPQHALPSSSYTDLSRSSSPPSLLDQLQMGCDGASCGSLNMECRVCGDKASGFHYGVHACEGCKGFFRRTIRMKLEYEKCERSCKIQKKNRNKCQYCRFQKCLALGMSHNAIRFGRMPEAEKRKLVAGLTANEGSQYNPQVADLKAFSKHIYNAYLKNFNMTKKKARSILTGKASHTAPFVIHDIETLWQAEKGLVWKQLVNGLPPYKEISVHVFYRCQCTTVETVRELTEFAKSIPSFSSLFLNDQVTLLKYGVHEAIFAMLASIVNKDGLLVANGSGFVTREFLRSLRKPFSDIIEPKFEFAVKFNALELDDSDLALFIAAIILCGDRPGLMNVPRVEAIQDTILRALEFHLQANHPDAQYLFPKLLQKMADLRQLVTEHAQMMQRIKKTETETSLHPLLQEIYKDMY
How it was run: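 Beta-lactamase reporter read by fluorescence (LiveBLAzer B/G FRET, 2 h, room temperature). Test agents, in DMSO, incubated at 37 C with PPARd-bla HEK293H cells.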

[3] = qHTS assay to identify small molecule antagonists of the peroxisome proliferator-activated receptor delta (PPARd) signaling pathway - cell viability counter screen (AID 743213); further: nearly all actives have a fitted effect of over 50% in size
How it was run: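 Cytotoxicity counter screen: CellTiter-Glo luminescence read 30 min after addition, in the same wells as the reporter assay. There, PPARd UAS-bla HEK293H cells (3000/well) were treated 17 h at 37 C with compound and 300 nM L165041.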

[4] = target: Peroxisome proliferator-activated receptor delta (Homo sapiens) (UniProt Q03181); experiment: qHTS assay to identify small molecule antagonists of the peroxisome proliferator-activated receptor delta (PPARd) signaling pathway (AID 743215; active means well fitted inhibition curve with a large enough effect in the signal ratio in the repeat runs, not every such curve was filed as active; the % refers to the signal ratio;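 further: cells stimulated with agonist L165041 at 300 nM final during compound exposure; series mostly up to about 62 µM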)
How it was run: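 Cells: HEK293H with a UAS-driven beta-lactamase reporter responsive to PPARd. Compounds were co-added with L165041 (300 nM, final) and incubated 17 h at 37 C before a 2 h room-temperature FRET substrate step and fluorescence reading.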

[5] = qHTS assay to identify small molecule agonists of the farnesoid-X-receptor (FXR) signaling pathway - cell viability counter screen (AID 743218); further: nearly all actives have a fitted effect of over 45% in size
How it was run: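 Cells were seeded, left 5 h at 37 C and 5% CO2, then dosed with compound in DMSO for 16 h. After the beta-lactamase FRET read, CellTiter-Glo was added and luminescence measured 30 min later.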

[6] = qHTS assay to identify small molecule antagonists of the farnesoid-X-receptor (FXR) signaling pathway - cell viability counter screen (AID 743221; active means well fitted cell-killing curve with a large enough effect in the repeat runs, not every such curve was filed as active; further: nearly all actives have a fitted effect of over 50% in size)
How it was run: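 GeneBLAzer FXR-UAS-bla HEK 293T cells, compound plus chenodeoxycholic acid (50 uM final), 16 h at 37 C. CellTiter-Glo added to the same wells after the beta-lactamase read; luminescence read after 30 min at room temperature as viability.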

[7] = target: Vitamin D3 receptor (Homo sapiens) (UniProt P11473); experiment: qHTS assay to identify small molecule agonists of the vitamin D receptor (VDR) signaling pathway (AID 743222; calls by dose curve)
Vitamin D3 receptor (Homo sapiens), sequence (P11473 whole entry, looked up): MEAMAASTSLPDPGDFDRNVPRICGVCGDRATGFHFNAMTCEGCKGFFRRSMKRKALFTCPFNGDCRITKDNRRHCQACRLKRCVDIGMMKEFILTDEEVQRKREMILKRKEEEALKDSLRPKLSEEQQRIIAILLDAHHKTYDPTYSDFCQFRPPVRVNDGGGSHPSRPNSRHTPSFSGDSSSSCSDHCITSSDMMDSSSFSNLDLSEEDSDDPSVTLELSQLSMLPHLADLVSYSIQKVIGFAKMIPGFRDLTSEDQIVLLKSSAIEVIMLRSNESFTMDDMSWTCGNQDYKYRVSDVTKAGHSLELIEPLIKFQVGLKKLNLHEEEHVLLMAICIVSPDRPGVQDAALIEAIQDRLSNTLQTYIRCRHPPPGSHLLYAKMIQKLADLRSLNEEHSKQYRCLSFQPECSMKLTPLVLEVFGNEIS
How it was run: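 Cells carrying a VDR-driven beta-lactamase reporter are seeded at 2,000 per well and rested 4 h. Compounds in DMSO are added for 16 h at 37C, and FRET substrate fluorescence is measured after 2 h at room temperature.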

[8] = target: Vitamin D3 receptor (Homo sapiens) (UniProt P11473); experiment: qHTS assay to identify small molecule antagonists of the vitamin D receptor (VDR) signaling pathway (AID 743223; active means well fitted inhibition curve with a large enough effect in the signal ratio in the repeat runs, not every such curve was filed as active; the % refers to the signal ratio)
How it was run: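 VDR-bla cells were treated with compound plus 3 nM final 1alpha,25-dihydroxyvitamin D3 for 16 h at 37C. Beta-lactamase reporter read by B/G FRET substrate fluorescence after 2 h at room temperature. qHTS format.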

[9] = qHTS assay to identify small molecule agonists of the vitamin D receptor (VDR) signaling pathway - cell viability counter screen (AID 743224); further: series mostly up to about 63 µM; nearly all actives have a fitted effect of over 50% in size
How it was run: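 Cells: VDR-bla, 2,000/well, settled 4 h. Treatment: compounds in DMSO, 16 h, 37C/5% CO2. Readout: CellTiter-Glo luminescence after 30 min RT.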

[10] = qHTS assay to identify small molecule antagonists of the vitamin D receptor (VDR) signaling pathway - cell viability counter screen (AID 743225); further: nearly all actives have a fitted effect of over 50% in size
How it was run: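 VDR-UAS-bla HEK 293T cells were plated and incubated 4 h at 37C, then dosed with compound plus 3 nM (final) 1-alpha,25-dihydroxyvitamin D3 for 16 h. After the 2 h beta-lactamase read, viability in the same wells was read as CellTiter-Glo luminescence after 30 min at room temperature.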

[11] = qHTS assay to identify small molecule agonists of the NFkB signaling pathway (AID 1159509; active means well fitted curve in the direction sought with a large enough effect in the signal ratio in the repeat runs, not every such curve was filed as active; the % refers to the signal ratio; further: series mostly up to about 61 µM)
How it was run: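 Beta-lactamase reporter assay run in quantitative high-throughput format on an NF-kB-responsive ME-180 line, with 5 hr compound treatment and a FRET-based blue/green fluorescence readout.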

[12] = qHTS assay to identify small molecule agonists of the NFkB signaling pathway - cell viability counter screen (AID 1159515; calls by dose curve; further: series mostly up to about 61 µM; nearly all actives have a fitted effect of over 55% in size)
How it was run: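 Cells are seeded (2,000 NFkB-bla ME-180 per well), rested overnight, and dosed with DMSO-dissolved compounds for 5 hr at 37 C. Viability is then read by CellTiter-Glo luminescence after 30 min at room temperature.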

[13] = qHTS assay to identify small molecule agonists of the endoplasmic reticulum stress response signaling pathway (AID 1159516; active means well fitted activation curve with a large enough effect in the signal ratio in the repeat runs, not every such curve was filed as active; the % refers to the signal ratio)
How it was run: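 Cells are seeded at 1,500 per well and incubated overnight. Compounds in DMSO are added for 5 hr at 37 C, then beta-lactamase FRET substrate for 2 hr at room temperature, and fluorescence at 460 and 530 nm is measured.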

[14] = qHTS assay to identify small molecule agonists of the endoplasmic reticulum stress response signaling pathway - cell viability counter screen (AID 1159517; calls by dose curve)
How it was run: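 Cytotoxicity of test compounds toward ESRE-bla HeLa cells was assessed after 5 hr exposure. The luminescent CellTiter-Glo signal was measured 30 min after reagent addition.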

[15] = qHTS assay to identify small molecule antagonists of the retinoid-related orphan receptor gamma (ROR-gamma) signaling pathway - cell viability counter screen (AID 1159520); further: nearly all actives have a fitted effect of over 50% in size
How it was run: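 Tet-on ROR gamma CHO cells (1,000/well) were plated 4 hr, given compounds in DMSO for 2 hr at 37 C, then induced with 1 uM final doxycycline for 16 hr. Viability was read as ATP by CellTiter-Glo luminescence after 30 min.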

[16] = target: Nuclear receptor ROR-gamma (Homo sapiens) (UniProt P51449); experiment: qHTS assay to identify small molecule antagonists of the retinoid-related orphan receptor gamma (ROR-gamma) signaling pathway (AID 1159521)
How it was run: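 Tet-on ROR-gamma CHO cells with ROR response element-luciferase reporter; compounds added 2 hr before 1 uM doxycycline induction, then 16 hr at 37 C. Antagonism scored as decreased ONE-Glo luminescence.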

[17] = qHTS assay to identify small molecule agonists of the AP-1 signaling pathway - cell viability counter screen (AID 1159525; calls by dose curve; further: nearly all actives have a fitted effect of over 55% in size)
How it was run: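 Each titration point was normalised to DMSO and tetra n-octyl ammonium bromide controls. The read was Cell Titer Glo luminescence after 30 min at RT, following 5 h compound exposure of ME-180 AP-1-bla cells at 37 °C.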

[18] = qHTS assay to identify small molecule agonists of the AP-1 signaling pathway (AID 1159526; calls by dose curve)

Measured: outcome

Cn1c(=O)c2[nH]c(Br)nc2n(C)c1=O
inactive: [1] | [2] | [3] | [4] | [5] | [6] | [7] | [8] | [9] | [10] | [11] | [12] | [13] | [14] | [15] | [16] | [17] | [18]

CO/N=C(/C(=O)N[C@@H]1C(=O)N2C(C(=O)[O-])=C(C[n+]3ccn4ncccc43)CS[C@H]12)c1nsc(N)n1
inactive: [1] | [2] | [3] | [4] | [5] | [6] | [9] | [10] | [11] | [12] | [13] | [14] | [15] | [16] | [17] | [18]

CC(=O)Nc1ccc(OC(=O)c2ccccc2OC(C)=O)cc1
inactive: [1] | [2] | [3] | [4] | [5] | [6] | [7] | [8] | [10] | [11] | [12] | [13] | [14] | [15] | [16] | [17] | [18]

CC(C)=CCC[C@@](C)(O)[C@H]1CC=C(C)CC1
inactive: [1] | [2] | [3] | [4] | [5] | [6] | [7] | [8] | [10] | [11] | [12] | [13] | [14] | [15] | [16] | [17] | [18]

NCCOCCN
inactive: [1] | [2] | [3] | [4] | [5] | [6] | [7] | [8] | [9] | [11] | [12] | [13] | [14] | [15] | [16] | [17] | [18]

CCC[C@@H]1C[C@@H](C(=O)N[C@@H]([C@H]2O[C@H](SC)[C@H](O)[C@@H](O)[C@H]2O)[C@@H](C)O)N(C)C1
inactive: [1] | [2] | [3] | [4] | [5] | [6] | [10] | [11] | [12] | [13] | [14] | [15] | [16] | [17] | [18]

COCCc1ccccn1
inactive: [1] | [2] | [3] | [4] | [5] | [6] | [10] | [11] | [12] | [13] | [14] | [15] | [16] | [17] | [18]

COC(C)(OC)OC
inactive: [1] | [2] | [3] | [4] | [5] | [6] | [7] | [8] | [9] | [10] | [11] | [12] | [13] | [14] | [15] | [16] | [17] | [18]

COC(=O)c1cc(Cl)cc(Cl)c1
inactive: [1] | [2] | [3] | [4] | [5] | [6] | [7] | [8] | [9] | [10] | [11] | [12] | [13] | [14] | [15] | [16] | [17] | [18]

O/N=C/C=N/O
inactive: [1] | [2] | [3] | [4] | [5] | [6] | [7] | [8] | [9] | [10] | [11] | [12] | [13] | [14] | [15] | [16] | [17] | [18]

CC(=O)CCC1=C(C)CCCC1(C)C
inactive: [1] | [2] | [3] | [4] | [5] | [6] | [7] | [10] | [11] | [12] | [13] | [14] | [15] | [16] | [17] | [18]

Nc1nc(-c2ccccc2)c(Br)c(=O)[nH]1
inactive: [1] | [2] | [3] | [4] | [5] | [6] | [7] | [8] | [9] | [10] | [11] | [12] | [13] | [14] | [15] | [16] | [17] | [18]

CN(C)CCOC(=O)C(c1ccccc1)C1(O)CCCC1 (configuration not stated)
inactive: [1] | [2] | [3] | [4] | [5] | [6] | [7] | [8] | [10] | [11] | [12] | [13] | [14] | [15] | [16] | [17] | [18]

C/C(CC(C)C)=N\O
inactive: [1] | [2] | [3] | [4] | [5] | [6] | [7] | [8] | [9] | [10] | [11] | [12] | [13] | [14] | [15] | [16] | [17] | [18]

CCCCSCCCC
inactive: [1] | [2] | [3] | [4] | [5] | [6] | [9] | [10] | [11] | [12] | [13] | [14] | [15] | [16] | [17] | [18]

ONc1ccccc1
inactive: [1] | [2] | [3] | [4] | [5] | [6] | [7] | [8] | [9] | [10] | [11] | [12] | [13] | [14] | [15] | [16] | [17] | [18]
